Source: PubChem BioAssay
DPM-DC inhibit: blocks S. pneumoniae diphosphomevalonate decarboxylase | purified DPM-DC, PK/LDH coupled NADH fluorescence | calls only at 10 µM | 65,000 tested, 0.49% active | AID 556;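 active = the 320 compounds with the highest percent inhibition in the single-dose primary screen, excluding strongly autofluorescent ones, cut at about 32% in these data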;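 also: kinetic rate of NADH fluorescence loss reporting ADP formed by the decarboxylase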
MK inhibit: S. pneumoniae mevalonate kinase inhibition; inhibition, % at 10 µM; AID 555; 65,000 tested, 0.48% active; purified MK, PK/LDH-coupled NADH absorbance 340 nm;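 active = ranked among the strongest by inhibition in the single 10 µM screen, a fixed top-ranked set picked for dose follow-up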
Spn PMK inh: blocks S. pneumoniae phosphomevalonate kinase. purified PMK, PK/LDH-coupled NADH absorbance 340 nm. inhibition, % at 10 µM. 65,000 tested, 0.49% active. AID 539;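 active = top-ranked compounds by inhibition in the single 10 µM screen, taking a fixed number of the strongest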
Fluor 339 460: intrinsic fluorescence of library compounds, ex339/em460 – biochemical, MLSMR library, data from DPM-DC assay, artefact control, profiling panel. compound autofluorescence, ex339/em460 nm, NADH buffer; active compounds read high; 1 = no-compound wells, NADH background. fluorescence fold increase at 10 µM. 65,000 tested, 5.5% active. AID 709;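 active = at 10 µM, mean starting fluorescence two-fold or more over control wells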;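 also: signal is the first read of a kinetic run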
NADH enzymes: inhibitors of enzymes used to reach an NAD/NADH endpoint; IC50, µM (series often up to 10 µM); coupled PK/LDH NADH assays, four targets; 65,000 tested, 0.02% active;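 active = single-dose screening hits from any of four coupled enzyme assays that gave an IC50 when retested across doses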;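 also: the DPM-DC format reads NADH fluorescence rather than 340 nm absorbance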
A340 absorber: absorbance at 340 nm; compound absorbance at 340 nm, fold over control; fold change at 10 µM; 65,000 tested, under 10 active;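 active = at 10 µM dose, initial 340 nm absorbance at least 2 fold that of control wells; inactive = change under 2 fold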;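 also: initial absorbance extrapolated from kinetic A340 decline of NADH oxidation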
Of the large screens only hits and unclear results are named; the others gave an inactive call; ! = not active in a repeat. Rows were chosen to be rich in hits. Some 6.8% of all compounds tested hit in one or more screens of this group.

COCCCNC(=O)CN(c1ccc(OC)cc1)S(=O)(=O)c1ccc(NC(C)=O)cc1	none
CC12CCC(=O)N1c1c(sc3nc(N4CCOCC4)c4c(c13)CCCC4)C(=O)N2 (configuration not stated)	Fluor 339 460 2.35 (not shown: DPM-DC inhibit)
O=c1c(-c2ccc(Br)cc2)coc2c(CN3CCOCC3)c(O)ccc12	Fluor 339 460 3 (not shown: DPM-DC inhibit)
C[C@]12CC[C@@H]3c4ccc(OS(=O)(=O)O)cc4CC[C@H]3[C@@H]1CCC2=O	Spn PMK inh active
O=C(c1nc2n(n1)C(c1ccc(Cl)cc1)C=C(c1ccccc1)N2)N1CCOCC1 (configuration not stated)	none
N#Cc1cc2cc3c(cc2nc1N1CCOCC1)OCO3	Fluor 339 460 3.8 (not shown: DPM-DC inhibit)
CC(C)C(OC(=O)CN1C(=O)COc2ccccc21)C(=O)NC1CCCC1 (configuration not stated)	DPM-DC inhibit active
O=C(Nc1cccc2nsnc12)c1cccs1	Fluor 339 460 3.6! (not shown: DPM-DC inhibit)
Cc1cc(C)nc(N2CCC(C(=O)Nc3ccc(Oc4ccccc4)cc3)CC2)n1	none
Cc1cc(C)n2ncc(C(=O)NCc3cccnc3)c2n1	Fluor 339 460 3.6
COCCCn1c(C)nc2c(c1=O)c1nc3ccccc3nc1n2CCc1ccccc1	Fluor 339 460 2.4 (not shown: DPM-DC inhibit)
COc1ccccc1CN(Cc1cc2cc(C)cc(C)c2[nH]c1=O)Cc1nnnn1CC1CCCO1 (configuration not stated)	Spn PMK inh 26.0
O=C(c1cc2nc3c(c(C(F)(F)F)n2n1)CCc1ccccc1-3)N1CCN2CCCC2C1 (configuration not stated)	none
Cc1occc1-c1nnc(SCC(=O)N2CCOCC2)n1CCc1ccccc1	none
CCN(CC)c1ccc(-c2nn3c(-c4ccccc4OC)nnc3s2)cc1	Fluor 339 460 3.6 (not shown: DPM-DC inhibit)
CC(C)c1nc(N2CCN(C(=O)c3ccccc3)CC2)c(C#N)c2c1COC(C)(C)C2	Fluor 339 460 2.1 (not shown: DPM-DC inhibit)
N#Cc1nc(-c2cccs2)oc1NCCc1ccccc1	Fluor 339 460 2.5 (not shown: DPM-DC inhibit)
CCSc1nc(N2CCOCC2)c2c(c1C#N)CCCC2	none
COc1ccc(-c2nnc3sc(-c4c(OC)cccc4OC)nn23)cc1	none
C=CCSC1=N/C(=C\c2ccc(C)o2)C(=O)S1	none
CN(C)S(=O)(=O)c1cccc(CSc2cccc[n+]2[O-])c1	none
CC1CC(C)CN(c2nc3c(c(=O)n(C)c(=O)n3C)n2CCSc2nc3ccccc3o2)C1 (configuration not stated)	none
CN(c1ccccc1)S(=O)(=O)c1ccc(C(=O)OCC(=O)N2CCOCC2)cc1	none
Cc1ccc(N2C(=O)CC3(CC4C=CC3C4)C2=O)cc1 (configuration not stated)	none
Cc1ccc2c(CC(=O)Nc3nc(C)cs3)coc2c1	none
CSCC[C@@H](C(=O)O)N1Cc2ccccc2C1=O	none
Cc1cc(N2CCC(C(=O)NC3CCCCC3)CC2)nc(-c2ccccc2)n1	none
CC(C)OCCCn1c(=NC(=O)c2ccncc2)c(C#N)cc2c(=O)n3ccccc3nc21	Fluor 339 460 3.59 (not shown: DPM-DC inhibit)
O=C(C1CCCCC1)N(Cc1nc2sc3c(c2c(=O)[nH]1)CCCC3)Cc1cccs1	none
COc1cc(Cl)c(C)cc1NC(=O)CSc1nnc(-c2ccccn2)n1Cc1ccco1	none
COC(=O)c1ccccc1NC(=O)CN1C(=O)C2CCCN2c2ncc(Cl)cc21 (configuration not stated)	Fluor 339 460 2.1
N#Cc1nc(-c2ccco2)oc1NCc1ccc(F)cc1	Fluor 339 460 3.3
Cc1ccc(Cn2c(=S)[nH]c3ccc(N4CCOCC4)cc3c2=O)o1	Fluor 339 460 2.75
O=c1c2ccccc2nc2c3ccccc3ncn12	Fluor 339 460 2.3 (not shown: DPM-DC inhibit)
CCOC(=O)C(C)Sc1nnc(Cc2cc(=O)[nH]c(=O)[nH]2)n1-c1ccc(Cl)cc1 (configuration not stated)	none
COC(=O)C1=CNC=C(C(=O)OC)C1c1ccccc1Cl	Fluor 339 460 3.63 (not shown: DPM-DC inhibit)
CCOC(=O)c1nnn(-c2nonc2N)c1-c1cccs1	none
N#Cc1c(N)n(CCNC(=O)c2cccs2)c2nc3ccccc3nc12	Fluor 339 460 3.03 (not shown: DPM-DC inhibit)
CCN(CC)c1nc2ccccc2nc1C(C#N)C(=O)NCCCOC (configuration not stated)	Fluor 339 460 2.4
COc1cc(OC)cc(-c2nc(-c3ccccc3)no2)c1	none
O=C(NC1CCCC1)c1ccc(S(=O)(=O)N2CCCC2)cc1	Fluor 339 460 2.09
CCSc1nc(-c2ccc(OC)cc2)ccc1C#N	Fluor 339 460 2
COC(=O)C1=C(C)NC(C)=C(C(=O)OC)C1c1ccc(NC(C)=O)cc1	Fluor 339 460 2.1
CC(C)COC(=O)NCC12C=CC(O1)C1C(=O)N(c3ccc(Cl)cc3)C(=O)C12 (configuration not stated)	Spn PMK inh 25.0
CC1CC(C)CN(Cc2nc(N)nc(Nc3ccc4ccccc4c3)n2)C1 (configuration not stated)	none
COC(=O)C1=CN(C(C)C)C=C(C(=O)OC)C1c1cccc(OC)c1	Fluor 339 460 2.22 (not shown: DPM-DC inhibit)
CCOc1ccccc1-c1nc(SCC(=O)O)n[nH]1	none
Cc1cccc(C)c1NC(=O)c1ccc(-n2cnnn2)cc1	none
CN(C(=O)c1ccncc1)c1nnc(-c2ccncc2)s1	Fluor 339 460 3.6 (not shown: DPM-DC inhibit)
COC(=O)c1ccc(Nc2cc(C)nc(-c3ccccc3O)n2)cc1	DPM-DC inhibit active, MK inhibit 81.0
Cc1ccc(S(=O)(=O)c2c(N)n(CCN3CCOCC3)c3nc4ccccc4nc23)cc1C	Fluor 339 460 4.93 (not shown: DPM-DC inhibit)
Cc1ccc(-c2cc(C(F)F)n3ncc(C(=O)N4CCN5CCCC5C4)c3n2)cc1 (configuration not stated)	none
O=C1CC(N2CCC(O)(c3ccc(Cl)cc3)CC2)C(=O)N1Cc1ccc(N2CCCC2=O)cc1 (configuration not stated)	none
CC(C)CN(C(=O)c1ccc(=O)n(C)n1)c1nc2ccccc2s1	none
COc1ccc(CN2CCN(C(=O)CN3C(=O)C4C5C=CC(C5)C4C3=O)CC2)c(OC)c1OC (configuration not stated)	none
O=C(CN(C(=O)c1cc2c(s1)CCC2)C1CCCC1)NCc1cccs1	none
COc1ccc(CCNc2oc(Cc3ccccc3)nc2C#N)cc1OC	none
CC(C)COC(=O)n1ccc(C(=O)N2CCCCC2)n1	Spn PMK inh 25
Cc1cccc(NC(=O)C2CCCN2S(=O)(=O)c2cccc3cccnc23)c1 (configuration not stated)	none
CCOC(=O)c1c(-c2ccccc2)oc2ccc(O)c(CN3CCOCC3)c12	none
COc1ccc2[nH]c(=O)c(CN(CCCN(C)C)C(=O)Nc3ccc(F)cc3)cc2c1	Fluor 339 460 2.7
Oc1ccc(-c2n[nH]c(=S)n2Cc2ccccc2)cc1	MK inhibit active
